Assay outcomes as filed in PubChem.
Hits are enriched below; roughly 8.6% of the tested compounds scored in any of these assays.
Lassa entry: qHTS for Inhibitors of binding or entry into cells for Lassa Virus. Lassa virus pseudotyped entry inhibition, cell-based qHTS. AID 720533, 2013. Potency, µM (top dose mostly 49.2 µM), actives largely listed as inhibitors. 4.1% of 18,000 active
Marburg entry: qHTS for Inhibitors of binding or entry into cells for Marburg Virus | Marburg virus pseudotype entry/binding inhibition, cell-based | Potency, µM (highest dose often 49.2 µM), most hits filed as inhibitors | 6.5% of 18,000 active | AID 720532, 2013
Hits are given with their value; n = inactive; u = inconclusive; x = no result shown; ! = not active in a repeat; [ ] = another dose, or the depositor's remark. The call rests on the fitted dose curve; tested in HEK293 cells.

SMILES	Lassa entry	Marburg entry
COc1ccc(C=CNC(=O)c2ccc(OC)cc2)cc1	n[8.59 µM]	n[8.59 µM]
Clc1ccc(C2(Cn3cncn3)OCCO2)c(Cl)c1	n	n
O=C1CCCC2=C1[C@H]1O[C@](CCCCN3C(=O)c4ccccc4C3=O)(Cc3c1ccc1ccccc31)O2	n[8.59 µM]	n[8.59 µM]
CN(C)CCNC(=O)Nc1ccc(N(C)c2ccnc(Nc3ccc(CS(C)(=O)=O)cc3)n2)cc1	n	n
COC(=O)C[C@H]1c2ccccc2[C@@H]2C(=C[C@@H](C)[C@H]3C(=O)NC(=O)[C@H]32)N1C(=O)OC	n[8.59 µM]	n[8.59 µM]
NC(=NC1C2CC3CC(C2)CC1C3)Nc1ccc(I)cc1 (centres undefined)	8.91µM	11.2µM
CCc1nc(N)nc(N)c1-c1ccc(Cl)cc1	u	14µM
COc1cc(OC)c2nc(-c3cc4c(c(OC)c3)OCCN(C(=O)CC3NC(=O)c5ccccc53)C4)cc(C)c2c1 (centres undefined)	n	n
C=CC[C@@H]1C=C[C@@H](Oc2ccc(OC)cc2)[C@H](COC(=O)c2ccc(Br)cc2)O1	n[8.59 µM]	n[8.59 µM]
CCOC(=O)C1=C(N)Oc2ccc(Br)cc2[C@@H]1[C@@H](C#N)C(=O)OCC	20µM	n
COC(=O)C1=C(C)N(CC2CC2)C(N(C)Cc2ccc(OC)cc2)=NC1c1ccccc1 (centres undefined)	n[8.59 µM]	n[8.59 µM]
O=S1(=O)C=CCN1	n	n
C/C=C(/C)C(=O)O[C@H]1C(C)=C2[C@H]([C@@H]1OC(=O)CCCCCCC)[C@@](C)(OC(C)=O)C[C@H](OC(=O)CCC)[C@@]1(O)[C@H]2OC(=O)[C@@]1(C)O	45µM	22µM
O=C(c1cccs1)N1C[C@@H](O)[C@@H](n2cc(-c3ccc(F)cc3)nn2)C[C@@H]1c1ccccc1	n	n
CC(C)NCC(O)COc1ccccc1-n1cccc1 (centres undefined)	n	u
CCC[C@@]1(CCc2ccccc2)CC(O)=C([C@H](CC)c2cccc(NS(=O)(=O)c3ccc(C(F)(F)F)cn3)c2)C(=O)O1	n	n
C=C(C)CN1CC[C@@]23c4c5ccc(O)c4O[C@H]2c2[nH]c4ccccc4c2C[C@]3(O)[C@@H]1C5	u	22µM
O=c1c(O)c(-c2cc(O)c(O)c(O)c2)oc2cc(O)cc(O)c12	n	11µM
CN(C)c1ccc(-c2nc(NC3CCNCC3)c3ccccc3n2)cc1	n	14µM
CC1=CC[C@@H](COc2ccccc2)O[C@@]2(C1)C(=O)N(Cc1ccc(Br)cc1)c1cccc(Br)c12	n[8.59 µM]	n[8.59 µM]
CCCCc1ccc2nc(NC(=O)OC)[nH]c2c1	n	n
CCCNC(=O)OC[C@H]1O[C@H](CCON=Cc2ccc(C(=O)N3[C@H](C(=O)OC)CC[C@H](C)[C@@H]3c3ccc(C)cc3)cc2)C=C[C@H]1Oc1ccc(OC)cc1	x	n[8.59 µM]
CCN(CC)CCOc1ccc2nc(N(C)C)sc2c1	n	n
CN(C)Cc1ccccc1-c1ccc2ncnc(NCc3ccccc3)c2c1	n	u
Clc1ccc(-c2nn3ncccc3c2-c2ccnc(Nc3ccccc3)n2)cc1	x	6.28µM
SMILES	Lassa entry	Marburg entry
O=C(NCCN1CCOCC1)c1cnn(-c2ncc3c(n2)-c2ccccc2CC3)c1C1CC1	n	u
Cc1cnc(C)c(-c2ccc3c(c2)CC(CNC(=O)Cc2c(C)[nH]c4ccccc24)O3)n1 (centres undefined)	n	n
CC(C)CN(C[C@@H](O)[C@H](Cc1ccccc1)NC(=O)O[C@@H]1CCOC1)S(=O)(=O)c1ccc(N)cc1	n	n
Cc1ccc(S(=O)(=O)/C=C/C#N)cc1	7.1µM	2.8µM
C[n+]1cc2c3c(ccc2c2ccc4cc5c(cc4c21)OCO5)OCO3	20µM	6.3µM
COC(=O)CC=C[C@@H](C)[C@@H](C=NO[C@H](C)c1cn([C@@H]2COC[C@@H]2O)nn1)N[S+](=O)([O-])c1ccc(C)cc1	n[8.59 µM]	n[8.59 µM]
CN(C)C(=O)OC1=C(c2ccccc2)Sc2ccccc2-n2cccc21	u	n
CC(C)C[C@H](NC(=O)[C@H](Cc1ccccc1)NC(=O)c1cnccn1)B(O)O	2.82µM	3.55µM
O=C1NC(=O)c2c1c1c3ccccc3n3c1c1c2c2ccccc2n1C1CCC3O1	u	1.12µM
c1ccc(Nc2ncc(-c3ccccc3)o2)cc1	4.99µM	n
CC(C)=CCN1CC[C@@]2(C)c3cc(O)ccc3C[C@@H]1[C@@H]2C	n	u
CCOC(=O)N1CCN(Cc2ccc3c(c2)CN(C(=O)c2cc(-c4ccccc4)on2)CCO3)CC1	u	n
CCCCCC(=O)N1C[C@H](O)[C@@H](n2cc(-c3ccc(F)cc3)nn2)C[C@H]1c1ccc(C)cc1	n	u
CC(=O)OC[C@H]1O[C@H](CCON=C[C@@H](C)[C@H](OCc2ccccc2)C(C)C)C=C[C@@H]1OC(C)=O	n[8.59 µM]	n[8.59 µM]
O[C@H]1C[C@H](c2ccccc2)N(CC2CCCCC2)C[C@H]1n1cc(C2CC2)nn1	n	n
Fc1ccc(-c2c(-c3ccncc3)nc3n2CCS3)cc1	n	u
CCCCCc1cc(O)c2c(c1)OC(C)(C)[C@@H]1CCC(C)=C[C@@H]21	35µM	n
CC(C)CON=C1C[C@@H](O)[C@@H](O)[C@@H]2[C@H]3C(=O)N(C[C@@H]4CCCO4)C(=O)[C@@H]3CC[C@@H]12	n[8.59 µM]	n[8.59 µM]
COC(=O)C(C(C)=O)[C@@H](NC(=O)OC(C)(C)C)c1ccccc1 (some centres undefined)	n[8.59 µM]	n[8.59 µM]
COc1cc(C(C)=O)ccc1OCCCN1CCC(c2noc3cc(F)ccc23)CC1	n	6.3µM
CC(C)=CCN1C(=O)[C@@]2(CC(C)=C[C@@H](COCc3ccccc3)O2)c2ccccc21	x	n[8.59 µM]
C=CCNC(=O)[C@H]1C=C(OC)C(=O)C[C@H](c2ccccc2)[C@H]1C	n[8.59 µM]	n[8.59 µM]
COc1ccccc1C1=C(Nc2ccccc2)C(=O)NC1=O	n	n
C[C@@H](C1=C(CCN(C)C)Cc2ccccc21)c1ccccn1	u	17.8µM
CCCC(=O)O[C@]1(C(=O)COC(=O)CC)[C@@H](C)C[C@H]2[C@@H]3CCC4=CC(=O)C=C[C@]4(C)[C@@]3(F)[C@@H](O)C[C@@]21C	u	11µM
SMILES	Lassa entry	Marburg entry
Cc1cc2c(OCC(CNC(C)(C)C)OC(=O)c3ccccc3)cccc2[nH]1 (centres undefined)	n	35µM
COc1cc(-c2cc(C)c3cccc(OC)c3n2)cc2c1OCCN(C(=O)CCn1ccc(C)n1)C2	35µM	n
Cc1cc2c(nc1C)CCCN2CC(O)CN1CCCc2nc(-c3ccc(Br)cc3)ccc21 (centres undefined)	n[8.59 µM]	u
CN(C)C1CCc2[nH]c3ccc(NC(=O)c4ccc(F)cc4)cc3c2C1 (centres undefined)	n	11.2µM
COc1cc2c(Nc3ccc(NC(=O)c4ccccc4)cc3)ncnc2cc1OCCCN1CCOCC1	n	u
COc1cc(OC)c([C@@H]2O[C@H](CO)[C@@H](O)[C@H](O)[C@@H]2O)c(OC)c1	n[8.59 µM]	n[8.59 µM]
O=[S+]1([O-])C[C@H](N2CCN(CCO)CC2)[C@H](COCc2ccccc2)N1	n	n
C=C(C)C(=O)C=CC=Cc1ccccc1	x	n[8.59 µM]
CCOC(=O)c1ccc(OC(=O)CCCCCN=C(N)N)cc1	n	n
COc1ccc(C(=O)Nc2ccccc2CCC2CCCCN2C)cc1 (centres undefined)	n	u
C[C@@H](ON=C1[C@H]2CCn3c(=O)n(-c4ccccc4)c(=O)n3[C@@H]2[C@H](O)[C@@H]2O[C@H]12)c1cn([C@@H]2COC[C@@H]2O)nn1	n[8.59 µM]	n[8.59 µM]
